Source: PubChem BioAssay (NCI)
This is part of a sample that, as a whole, favours compounds with a hit. Of some 83,000 tested, about 20% had one in any assay.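 In brief: 96-well plates, 48 h treatment, single concentration, percent growth endpoint.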 Active and inactive are the calls of the source. How the source made its calls: active means growth percent below 10; inactive means the rest.

Key:
Experiment in all cases: NCI-60 one-dose screen, 48 h (100 = growth as untreated, 0 = no growth, -100 = all killed)
[1] = test system: HT29 colon; settings: 10 µM unless noted
[2] = test system: SNB-75 CNS; settings: 10 µM unless noted
[3] = test system: SNB-19 CNS; settings: 10 µM unless noted
[4] = test system: U251 CNS; settings: 10 µM unless noted
[5] = test system: PC-3 prostate; settings: 10 µM unless noted
[6] = test system: SK-MEL-5 melanoma; settings: 10 µM unless noted
[7] = test system: UACC-62 melanoma; settings: 10 µM unless noted
[8] = test system: LOX IMVI melanoma; settings: 10 µM unless noted
[9] = test system: SK-MEL-28 melanoma; settings: 10 µM
[10] = test system: SK-MEL-2 melanoma; settings: 10 µM unless noted

Measured: growth

CCOC(=O)c1ccc2[nH]c(-c3ccccc3)cc(=O)c2c1
inactive: [1] 103% | [2] 72.3% | [3] 94.9% | [4] 97.2% | [5] 89.1% | [6] 103% | [7] 101% | [8] 98.2% | [9] 109% | [10] 105%

COc1cccc(/C(C#N)=C/c2nc3c(N4CCOCC4)nc(Cl)nc3n2C)c1
inactive: [3] 55.6%
active: [1] -49.8% | [2] -17.2% | [4] -15.1% | [5] -27.4% | [6] 4.5% | [7] -62.3% | [8] -88.2% | [9] -77.5% | [10] -29.7%

COc1ccc(CCN2CCC(CN(C)Cc3cnn(-c4ccccc4)c3)CC2)cc1
active: [4] 9.09% | [7] -14.2% | [8] 2.01%
inactive: [1] 33.5% | [2] 59.9% | [3] 29.4% | [5] 34% | [6] 18.9% | [9] 33.4% | [10] 37.3%

CCOC(=O)c1sc(-c2ccc(OS(=O)(=O)c3ccc(Br)s3)c(C=O)c2)nc1C
active: [1] -17.9% | [2] -5.48% | [4] -4.79% | [6] -92.6% | [8] -54.5%
inactive: [3] 14.4% | [5] 20.1% | [7] 12.3% | [9] 55% | [10] 11.3%

O=C(/C=C/c1ccc(Cl)cc1)c1ccc(Nc2nc(NCCO)nc(Nc3ccc(Cl)cc3)n2)cc1
inactive: [1] 30.5% | [2] 47.5% | [3] 77.6% | [4] 21.8% | [5] 53.1% | [6] 81.5% | [7] 60.7% | [8] 37.2% | [9] 78.1% | [10] 96%

COc1ccc(C(O)(CCC(C)C)C(CN2CCOCC2)c2ccc(Cl)cc2)cc1 (stereo not given)
active: [1] 9% | [10] 2.58%
inactive: [2] 74.4% | [3] 83.6% | [4] 66.1% | [5] 53.8% | [6] 65.5% | [7] 60.9% | [8] 52.2% | [9] 54.1%

COc1cc(C2CC(c3ccc(Nc4nc(NCCO)nc(N5CCOCC5)n4)cc3)=NN2c2cc(Cl)cc(Cl)c2)cc(OC)c1OC (stereo not given)
inactive: [1] 33.6% | [2] 28.2% | [3] 72.6% | [4] 47.7% | [5] 34.1% | [6] 60.1% | [7] 48.6% | [8] 30.9% | [9] 72.8% | [10] 94.7%

COC(=O)/C(CCC=C(C)C)=C1\[C@@H](OC(C)=O)C[C@@]2(C)[C@H]1CC(=O)N[C@H]1[C@@]3(C)CCNC(=O)[C@@H](C)[C@@H]3CC[C@@]12C
inactive: [1] 102% | [2] 96.2% | [3] 98.6% | [4] 102% | [5] 97.8% | [6] 95.4% | [7] 96.3% | [8] 97.9% | [9] 106% | [10] 106%

O=C(CSc1ccc2nnc(-c3cccc(F)c3)n2n1)Nc1ccc2c(c1)OCO2
active: [2] -22.3%
inactive: [1] 99.6% | [3] 100% | [4] 70.3% | [5] 40.1% | [6] 86.1% | [7] 83.2% | [8] 61.1% | [9] 79.7% | [10] 92.6%

O=c1oc2ccc(-c3ccc(F)cc3F)cc2c(=O)n1-c1ccc(Cl)c(C(F)(F)F)c1
inactive: [1] 53.1% | [3] 33.9% | [8] 32.1% | [9] 20.3%
active: [2] 6.37% | [4] 6.46% | [5] 5.88% | [6] -69.6% | [7] 0.294% | [10] -18.1%
